Records with an inconclusive call do not appear. The source made the active and inactive calls. No rule for the calls is given here.

The values below come from PubChem BioAssay AID652070 (Broad Institute, 2013).

The nature of the assay: apoptosis induction over several timepoints – cell-based, HT29 HRAS, caspase 3/7 luminescence, multiple timepoints, dry powder, mechanism study for HRAS target identification (AID 652070). The conditions noted are these: max activity: measured here: third timepoint caspase 3/7, at 0.068 µM, stronger effect = higher value unless noted.

Turning to `COc1ccc(N(C(=O)CCl)C(C(=O)NCCc2ccccc2)c2cccs2)cc1Cl` (configuration not stated), the max activity was 22.2% [measured here: third timepoint caspase 3/7, at 8 µM, stronger effect = higher value] and the result was inactive.

As to `CCC(=O)N(c1ccc(OC)c(Cl)c1)C(C(=O)NCCc1ccccc1)c1cccs1` (configuration not stated), the max activity amounted to 17.8% and the molecule was classed as inactive.

For the molecule `Cc1onc(C(=O)N2CCN(C(c3ccc(Cl)cc3)c3ccc(OCCOCCOCCNC(=O)OC(C)(C)C)cc3)CC2)c1[N+](=O)[O-]` (configuration not stated), the max activity is 22.2% [measured here: third timepoint caspase 3/7, at 0.0001 µM, stronger effect = higher value] and the result was inactive.

Regarding `O=C(NCCOCCOCCOc1ccc(N(C(=O)CCl)C(C(=O)NCCc2ccccc2)c2cccs2)cc1Cl)c1ccc(COC2C#CCCCCC2)cc1` (configuration not stated), the max activity came to 24.4% and the call was inactive.

For the molecule `CO[C@H]1C[C@@H]2CC[C@@H](C)[C@@](O)(O2)C(=O)C(=O)N2CCCC[C@H]2C(=O)O[C@H]([C@H](C)C[C@@H]2CC[C@@H](O)[C@H](OC)C2)CC(=O)[C@H](C)/C=C(\C)[C@@H](O)[C@@H](OC)C(=O)[C@H](C)C[C@H](C)/C=C/C=C/C=C/1C`, the max activity is 31.1% [measured here: third timepoint caspase 3/7, at 35 µM, stronger effect = higher value] and the call was inactive.

For the molecule `Cc1onc(C(=O)N2CCN(C(c3ccc(Cl)cc3)c3ccc(Cl)cc3)CC2)c1[N+](=O)[O-]`, the max activity is 13.3% [measured here: third timepoint caspase 3/7, at 0.0001 µM, stronger effect = higher value] and the outcome was inactive.
